Among the data in PubChem BioAssay (NCI) are growth inhibition values, retold here.

A short description of experiment [1]: NCI Yeast Anticancer Drug Screen. Data for the rad50 strain (AID 155).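 Note: 0% = growth of vehicle-only cultures of the same strain.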 Conditions: S. cerevisiae rad50 strain growth inhibition, hits give high values. A digest of the protocol: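 Readout: growth inhibition relative to vehicle-treated cultures. Compound exposure was carried out in a genetically defined yeast strain deficient in DNA damage repair.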
Experiment [2] can be described thus: NCI Yeast Anticancer Drug Screen. Data for the mec2-1 strain (AID 157). The settings on record: S. cerevisiae mec2-1 strain, hits give high values. A digest of the protocol:
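Compounds were applied to mec2-1 yeast cells. Their growth was then compared with that of vehicle-treated cultures to give growth inhibition.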

Experiment [3] in a line: NCI Yeast Anticancer Drug Screen. Data for the sgs1 mgt1 strain (AID 161).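 Note: 0% = growth of cultures given vehicle only.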 Conditions: S. cerevisiae sgs1 mgt1 strain, hits give high values. A digest of the protocol:
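Growth of a repair-deficient yeast mutant was monitored after compound treatment and expressed as inhibition relative to vehicle-treated cultures.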

A short description of experiment [4]: NCI Yeast Anticancer Drug Screen. Data for the cln2 rad14 strain (AID 165).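 Note: 0% = growth equal to vehicle treated cultures.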 The settings on record: S. cerevisiae cln2 rad14 strain, hits give high values. A digest of the protocol: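 Strain: cln2 rad14 yeast, altered in cell cycle control and DNA damage repair. Read-out: growth inhibition vs vehicle.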
A short description of experiment [5]: NCI Yeast Anticancer Drug Screen. Data for the bub3 strain (AID 167). Conditions: S. cerevisiae bub3 mutant strain, hits give high values. A digest of the protocol: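 Readout: yeast growth inhibition, expressed relative to vehicle-only wells. The test organism is a mutant strain from a panel with lesions in DNA repair or checkpoint genes.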
Experiment [6] is described as follows: NCI Yeast Anticancer Drug Screen. Data for the mlh1 rad18 strain (AID 175). The settings on record: S. cerevisiae mlh1 rad18 strain growth inhibition, hits give high values. Summed up: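 A repair-deficient yeast strain is exposed to test compound, and growth is scored relative to vehicle-treated controls.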
[7] abbreviates: at 5.0 µM (retest, dose inferred, filed as 0.5).
The mark [8] stands for this setting: at 50.0 µM (retest, dose inferred, filed as 5.0).

Compounds without any hit were thinned out: in the full panel of roughly 79,000, 15% have a hit. Values without a mark were called inactive. The source made the active and inactive calls. Cut-off read from the data, not from the text of the source: active = growth inhibition above about 70%; inactive = the rest.

With `CC(C)c1cc(=O)c2cc3[nH]c4ccccc4c3cc2[nH]1`, the growth inhibition in experiment [1] (setting [7]) was -2%; in experiment [1] (setting [8]), 92% (active); in experiment [1] (at 50.0 µM), 49.9%; in experiment [2] (setting [7]) it was -2%; in experiment [2] (setting [8]), 87% (active); in experiment [2] (at 50.0 µM) it was 52.8%. For the same compound, the growth inhibition is -69% in experiment [3] (setting [7]); 96% (active) in experiment [3] (setting [8]); 50.9% in experiment [3] (at 50.0 µM); -18% in experiment [4] (setting [7]); 81% (active) in experiment [4] (setting [8]); 68.5% in experiment [4] (at 50.0 µM). Further, the growth inhibition in experiment [5] (setting [7]) is -2%; in experiment [5] (setting [8]), 94% (active); in experiment [5] (at 50.0 µM), 10.6%; in experiment [6] (setting [7]), -9%; in experiment [6] (setting [8]), 86% (active); in experiment [6] (at 50.0 µM), 54.2%.

As to `Cc1ccc(N2CC3CC4(C)C=CC3(C2)O4)cc1` (stereo not given), the growth inhibition in experiment [1] (setting [7]) is 6%; in experiment [1] (setting [8]) it was 8%; in experiment [1] (at 50.0 µM), 76% (active); in experiment [2] (setting [7]), -9%; in experiment [2] (setting [8]) it was 1%; in experiment [2] (at 50.0 µM), 49.7%. The growth inhibition in experiment [3] (setting [7]) was 10%; in experiment [3] (setting [8]), 22%; in experiment [3] (at 50.0 µM), 79.8% (active); in experiment [4] (setting [7]), -22%; in experiment [4] (setting [8]), 10%; in experiment [4] (at 50.0 µM), -6.65%. Besides, the growth inhibition is 13% in experiment [5] (setting [7]); -3% in experiment [5] (setting [8]); 89.5% (active) in experiment [5] (at 50.0 µM); 30% in experiment [6] (setting [7]); -1% in experiment [6] (setting [8]); 50.8% in experiment [6] (at 50.0 µM).

Regarding `O=P(O)(CN1CCN(CP(=O)(O)c2ccccc2)CCN(CP(=O)(O)c2ccccc2)CC1)c1ccccc1`, the growth inhibition in experiment [1] (setting [7]) was 17%; in experiment [1] (setting [8]), 65%; in experiment [1] (at 50.0 µM) it was 86.7% (active); in experiment [2] (setting [7]) it was 4%; in experiment [2] (setting [8]), 61%; in experiment [2] (at 50.0 µM), 81.8% (active). In addition, the growth inhibition in experiment [3] (setting [7]) is 11%; in experiment [3] (setting [8]), 51%; in experiment [3] (at 50.0 µM), 85% (active); in experiment [4] (setting [7]), 12%; in experiment [4] (setting [8]), 58%; in experiment [4] (at 50.0 µM) it was 60%. Also, the growth inhibition in experiment [5] (setting [7]) is 30%; in experiment [5] (setting [8]), 72% (active); in experiment [5] (at 50.0 µM), 88.3% (active); in experiment [6] (setting [7]), 22%; in experiment [6] (setting [8]) it was 53%; in experiment [6] (at 50.0 µM), 80.3% (active).

Consider `CCCCCCCCCCCCCCCC1(OC)C[N+](C)(C)CCO1` (stereo not given), for which the growth inhibition in experiment [1] (setting [7]) is 99% (active); in experiment [1] (setting [8]), 99% (active); in experiment [1] (at 50.0 µM), 99.5% (active); in experiment [2] (setting [7]), 100% (active); in experiment [2] (setting [8]), 100% (active); in experiment [2] (at 50.0 µM), 99.7% (active). For the same compound, the growth inhibition is 99% (active) in experiment [3] (setting [7]); 100% (active) in experiment [3] (setting [8]); 99.7% (active) in experiment [3] (at 50.0 µM); 100% (active) in experiment [4] (setting [7]); 100% (active) in experiment [4] (setting [8]); 99.5% (active) in experiment [4] (at 50.0 µM). The growth inhibition was 99% (active) in experiment [5] (setting [7]); 99% (active) in experiment [5] (setting [8]); 99.7% (active) in experiment [5] (at 50.0 µM); 99% (active) in experiment [6] (setting [7]); 100% (active) in experiment [6] (setting [8]); 99.7% (active) in experiment [6] (at 50.0 µM).

For `COc1cc2c(cc1O)C(O)CCCC2` (stereo not given), the growth inhibition in experiment [1] (setting [7]) is -146%; in experiment [1] (setting [8]), -152%; in experiment [1] (at 50.0 µM), 6.6%; in experiment [2] (setting [7]), -45%; in experiment [2] (setting [8]), -55%; in experiment [2] (at 50.0 µM), -14.6%. Also, the growth inhibition is -62% in experiment [3] (setting [7]); -32% in experiment [3] (setting [8]); 41.8% in experiment [3] (at 50.0 µM); -52% in experiment [4] (setting [7]); -61% in experiment [4] (setting [8]); -4.15% in experiment [4] (at 50.0 µM). Also, the growth inhibition in experiment [5] (setting [7]) is -64%; in experiment [5] (setting [8]), -75%; in experiment [5] (at 50.0 µM), -6.4%; in experiment [6] (setting [7]) it was -147%; in experiment [6] (setting [8]) it was -108%; in experiment [6] (at 50.0 µM), 12.3%.

With `CC(C)CCCCCCCCCCCCC(=O)NCC(=O)NC1C(O)C(O)C(Nc2ncnc3nc[nH]c23)OC1C(O)CO` (stereo not given), the growth inhibition is 25% in experiment [1] (setting [7]); 53% in experiment [1] (setting [8]); 34.5% in experiment [1] (at 50.0 µM); 26% in experiment [2] (setting [7]); 46% in experiment [2] (setting [8]); 25.9% in experiment [2] (at 50.0 µM). Besides, the growth inhibition was 7% in experiment [3] (setting [7]); 43% in experiment [3] (setting [8]); 52.2% in experiment [3] (at 50.0 µM); 5% in experiment [4] (setting [7]); -14% in experiment [4] (setting [8]); 47.9% in experiment [4] (at 50.0 µM). Also, the growth inhibition in experiment [5] (setting [7]) is 18%; in experiment [5] (setting [8]), 63%; in experiment [5] (at 50.0 µM) it was 52.4%; in experiment [6] (setting [7]), 44%; in experiment [6] (setting [8]) it was 63%; in experiment [6] (at 50.0 µM), 53.9%.

As to `Cc1ccccc1-n1c(N)c(-c2nc3ccccc3[nH]2)sc1=S`, the growth inhibition in experiment [1] (setting [7]) was 36%; in experiment [1] (setting [8]) it was 45%; in experiment [1] (at 50.0 µM), 81.2% (active); in experiment [2] (setting [7]) it was 22%; in experiment [2] (setting [8]) it was 50%; in experiment [2] (at 50.0 µM), 70.7% (active). The growth inhibition in experiment [3] (setting [7]) is 42%; in experiment [3] (setting [8]), 57%; in experiment [3] (at 50.0 µM), 68.2%; in experiment [4] (setting [7]) it was 37%; in experiment [4] (setting [8]), 44%; in experiment [4] (at 50.0 µM), 70.4% (active). For the same compound, the growth inhibition in experiment [5] (setting [7]) is 41%; in experiment [5] (setting [8]), 55%; in experiment [5] (at 50.0 µM), 83.1% (active); in experiment [6] (setting [7]), 42%; in experiment [6] (setting [8]), 61%; in experiment [6] (at 50.0 µM) it was 80.2% (active).

Turning to `O=S(=O)(c1cc(Cl)c(Cl)cc1Cl)N(CCCCCN(S(=O)(=O)c1cc(Cl)c(Cl)cc1Cl)S(=O)(=O)c1cc(Cl)c(Cl)cc1Cl)S(=O)(=O)c1cc(Cl)c(Cl)cc1Cl`, the growth inhibition in experiment [1] (setting [7]) was -9%; in experiment [1] (setting [8]), -3%; in experiment [1] (at 50.0 µM), 98.6% (active); in experiment [2] (setting [7]), -11%; in experiment [2] (setting [8]), -13%; in experiment [2] (at 50.0 µM), 98.2% (active). Moreover, the growth inhibition in experiment [3] (setting [7]) was -14%; in experiment [3] (setting [8]), -23%; in experiment [3] (at 50.0 µM) it was 97.1% (active); in experiment [4] (setting [7]), -10%; in experiment [4] (setting [8]) it was -8%; in experiment [4] (at 50.0 µM), 96% (active). Moreover, the growth inhibition is 19% in experiment [5] (setting [7]); 4% in experiment [5] (setting [8]); 98.9% (active) in experiment [5] (at 50.0 µM); -29% in experiment [6] (setting [7]); -17% in experiment [6] (setting [8]); 97.8% (active) in experiment [6] (at 50.0 µM).

Take `COc1ccc(SSc2ccc(OC)n[n+]2[O-])[n+]([O-])n1`: the growth inhibition in experiment [1] (setting [7]) is 98% (active); in experiment [1] (setting [8]), 99% (active); in experiment [1] (at 50.0 µM), 99.3% (active); in experiment [2] (setting [7]), 98% (active); in experiment [2] (setting [8]), 100% (active); in experiment [2] (at 50.0 µM), 99.7% (active). Besides, the growth inhibition was 93% (active) in experiment [3] (setting [7]); 99% (active) in experiment [3] (setting [8]); 98.8% (active) in experiment [3] (at 50.0 µM); 57% in experiment [4] (setting [7]); 97% (active) in experiment [4] (setting [8]); 98.3% (active) in experiment [4] (at 50.0 µM). Besides, the growth inhibition in experiment [5] (setting [7]) was 59%; in experiment [5] (setting [8]), 99% (active); in experiment [5] (at 50.0 µM), 99.5% (active); in experiment [6] (setting [7]), 72% (active); in experiment [6] (setting [8]), 99% (active); in experiment [6] (at 50.0 µM), 99.5% (active).

In the case of `CN1CC[C@@H](c2ccccc2)[C@@H](O)C1`, the growth inhibition in experiment [1] (setting [7]) is 0%; in experiment [1] (setting [8]) it was -11%; in experiment [1] (at 50.0 µM), 6.3%; in experiment [2] (setting [7]), 4%; in experiment [2] (setting [8]), -4%; in experiment [2] (at 50.0 µM) it was 12%. In addition, the growth inhibition in experiment [3] (setting [7]) is 2%; in experiment [3] (setting [8]), -10%; in experiment [3] (at 50.0 µM), 49.1%; in experiment [4] (setting [7]), -3%; in experiment [4] (setting [8]), -11%; in experiment [4] (at 50.0 µM), -1.15%. For the same compound, the growth inhibition is 0% in experiment [5] (setting [7]); -3% in experiment [5] (setting [8]); 3.5% in experiment [5] (at 50.0 µM); -1% in experiment [6] (setting [7]); -29% in experiment [6] (setting [8]); 9.55% in experiment [6] (at 50.0 µM).
